# Test results published in PubChem BioAssay AID651704 (Broad Institute, 2012).
# Several values for one entry are separate records, joined by “and”; a condition that tells them apart may be missing. Equal entries are not always repeated. Hit rate of the full screen: of about 350,000 compounds, about 1,600 (0.46%) were called active. The sample holds actives, similar compounds and a random draw of the others, so the mix is not that of the screen.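 The calls were made as follows: active = every replicate reaching a set inhibition limit, whatever the replicate mean (cut at about 25% in these data); inconclusive = mean inhibition reaches that limit but some replicates miss it; inactive = the rest.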 More than one record can exist for a structure, and the calls need not agree.
# Target: Protein AF-9 (Homo sapiens) (UniProt P42568)
# Sequence (P42568 whole entry, looked up): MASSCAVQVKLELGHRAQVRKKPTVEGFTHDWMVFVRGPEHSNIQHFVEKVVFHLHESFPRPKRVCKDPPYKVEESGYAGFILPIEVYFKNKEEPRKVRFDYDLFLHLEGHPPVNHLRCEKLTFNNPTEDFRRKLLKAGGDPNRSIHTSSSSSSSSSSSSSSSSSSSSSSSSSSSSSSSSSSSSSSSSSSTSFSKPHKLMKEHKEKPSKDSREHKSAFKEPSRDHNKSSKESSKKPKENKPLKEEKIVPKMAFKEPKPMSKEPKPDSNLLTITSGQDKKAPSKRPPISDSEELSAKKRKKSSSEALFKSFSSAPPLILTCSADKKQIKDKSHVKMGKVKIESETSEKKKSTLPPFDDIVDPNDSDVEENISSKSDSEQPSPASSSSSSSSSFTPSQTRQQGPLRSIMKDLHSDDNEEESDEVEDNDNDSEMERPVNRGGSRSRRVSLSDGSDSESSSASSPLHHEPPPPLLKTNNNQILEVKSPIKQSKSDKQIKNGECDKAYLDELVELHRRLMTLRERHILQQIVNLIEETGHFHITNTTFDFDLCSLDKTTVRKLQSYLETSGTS
# Assay: inhibitors of AF4 peptide binding to AF9, primary screen, biochemical, AlphaScreen, biotin-AF4 peptide, FLAG-AF9, single point (AID 651704);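 also: 0% = plate neutral control median and 100% = total signal loss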
# Conditions: at 10 µM, stronger effect = higher value
row,SMILES,inhibition
1,CN(C)CCNC(=O)c1ccc(-c2cn3c(-c4ccc(Oc5ccccc5)cc4)cnc3cn2)cc1,34.2% (active)
2,CC1CCN(C(=O)c2ccc3c(c2)NC(=O)CN3)CC1,4.92% (inactive)
3,C[C@@H]1CN([C@@H](C)CO)C(=O)c2c(c3ccccc3n2C)-c2ccccc2CO[C@@H]1CN(C)Cc1cccc(C(=O)O)c1,-2.44% (inactive)
4,COc1ccc(Cn2c(=S)[nH]c3cc(C(=O)NCCCN4CCOCC4)ccc3c2=O)cc1,-9.96% (inactive)
5,CN1C(=O)c2cc(NC(=O)c3ccno3)ccc2OC[C@H]2O[C@@H](CC(=O)NCC(F)(F)F)CC[C@@H]21,-0.947% (inactive)
6,COc1ccccc1NC(=O)N1CC(=O)N2[C@H](CO)[C@@H](c3ccc(C#Cc4ccc(F)cc4)cc3)[C@H]2C1,2.6% (inactive)
7,CCN(CC)c1ccc(/C=N/NC(=O)c2cnccn2)c(O)c1,-1.45% (inactive)
8,CC(C)=CCCC1(C)C=Cc2c(ccc3c2[nH]c2cc(O)c(C)cc23)O1 (configuration not stated),26.9% (active)
9,CCC(=O)N1CC2(C1)[C@@H](c1ccc(-c3ccc(C#N)cc3)cc1)[C@H](CO)N2C(C)=O,-2.76% (inactive)
10,Cc1ccc2c(c1)C1CN(C)CCC1N2C(=S)Nc1ccc(OC(F)F)cc1 (configuration not stated),5.25% (inactive)
11,CC(C)CC#Cc1ccc([C@@H]2[C@@H](CO)N3C(=O)CN(C(=O)Nc4ccc(F)cc4)C[C@H]23)cc1,5.86% (inactive)
12,O=[N+]([O-])c1ccccc1NCc1ccccc1Cl,-5.33% (inactive)
13,Cc1ccc2cc(C)c(N3CCN(c4ccc(F)cc4)CC3)nc2c1,-1.83% (inactive)
14,Cc1cccc(S(=O)(=O)N2CCCCN3[C@@H](CO)[C@H](c4ccc(-c5cccnc5)cc4)[C@@H]3C2)c1,-0.659% (inactive)
15,COc1ccc(C(=O)C2CCCN(Cc3ccc4nonc4c3)C2)c(C)c1 (configuration not stated),29.4% (active)
16,CN(C)C(=O)C[C@@H]1C[C@@H]2c3cc(NC(=O)C4CCOCC4)ccc3O[C@@H]2[C@@H](CO)O1,-3.12% (inactive)
17,CC=Cc1ccc2n(c1=O)C[C@H]1[C@H](CO)[C@@H](C(=O)NC3CCCC3)[C@@H]2N1C(=O)c1cnccn1 (mixture of isomers),-3.71% (inactive)
18,Cc1ccc(N2CC(C(=O)NCCS(=O)(=O)N3CCN(c4ccccc4)CC3)CC2=O)cc1 (configuration not stated),0.43% (inactive)
19,COc1ccc([N+](=O)[O-])cc1N(CC(=O)Nc1ccccc1C(=O)N1CCOCC1)S(C)(=O)=O,1.49% (inactive)
20,O=C1CC[C@@H]2CC3(C[C@@H]4CCN1[C@H]24)Nc1cc([N+](=O)[O-])ccc1NC3=NC1CCCCC1 (some centres not stated),5.39% (inactive)
21,CN(C)CCNC(=O)c1cccc(-c2cnc3c(NC=O)cc(-c4cccc(C(F)(F)F)c4)cn23)c1,37.1% (active)
22,COc1ccc2c3c(n(C)c2c1)[C@H](CO)N(Cc1cccnc1)CC31CCN(Cc2cccnc2)CC1,13.7% (inactive)
23,COc1ccc(N2CCC(CNC(=S)Nc3c(C)cccc3C)C2)cc1 (configuration not stated),18.6% (inactive)
24,O=C(N[C@H]1CC[C@H](CCn2cc(C3(O)CCCC3)nn2)O[C@H]1CO)C1CC1,-0.223% (inactive)

row,SMILES,inhibition
1,C[C@@H]1CN([C@@H](C)CO)C(=O)c2c(c3ccccc3n2C)-c2ccccc2CO[C@@H]1CN(C)Cc1ccc2c(c1)OCCN2C,30.8% (active)
2,COc1ccccc1NC(=O)Nc1nnc(Cc2ccc(F)cc2)s1,3.41% (inactive)
3,Oc1c(CN2CCCC2)cc(COCc2ccccc2)c2cccnc12,6.56% (inactive)
4,CCC(=O)N1[C@@H](CO)[C@@H](c2ccccc2)C12CN(C(=O)c1cnccn1)C2,-4.68% (inactive)
5,C[C@@H]1CN([C@H](C)CO)C(=O)c2cc(-c3ccc(F)cc3)cnc2O[C@@H]1CN(C)Cc1ccc(C(=O)O)cc1,-1.88% (inactive)
6,COc1ccc(NC(=S)NCC2CCN(c3ccc(OC)cc3)C2)cc1 (configuration not stated),28.9% (active)
7,Cc1ccc2c(c1)C1CN(C)CCC1N2S(=O)(=O)c1ccc(Oc2ccc([N+](=O)[O-])cc2)cc1 (configuration not stated),20.9% (inactive) and 27.4% (active)
8,COc1ccc2c3c([nH]c2c1)[C@H](CO)N(Cc1cccc(F)c1)CC31CCN(Cc2ccccn2)CC1,6.18% (inactive)
9,CC(=O)c1c(N2CCN(c3ccc(F)cc3)CC2)nc(=S)n(-c2ccccc2)c1C,26.4% (active)
10,CN(C)C(=O)c1cccc(-c2cnc3c(NC=O)cc(-c4ccc(F)cc4)cn23)c1,3.38% (inactive)
11,COc1cc(/C=C/C(=O)OCC(=O)c2ccccc2)cc(OC)c1OC,4.16% (inactive)
12,CCC(=O)N1C[C@@H](C)[C@H](OC)CN(C)C(=O)c2cc(NC(=O)NC3CCCC3)ccc2OC[C@H]1C,-2.77% (inactive)
13,O=C([C@H]1N[C@H]2c3ccc(-c4ccccc4)c(=O)n3C[C@H]2[C@@H]1CO)N1CCOCC1,-1.96% (inactive)
14,Cc1cc(Nc2ccc(N3CCOCC3)cc2)c2cccc(C)c2n1,7.78% (inactive)
15,COCCNC(=O)C1CCN(C(=O)C2CC(=O)N(c3ccc(C)cc3)C2)CC1 (configuration not stated),50.4% (active)
16,COc1ccc(CN(C)C[C@@H]2OCCCC[C@H](C)Oc3ccc(NS(=O)(=O)c4cccs4)cc3C(=O)N([C@H](C)CO)C[C@@H]2C)cc1,5.32% (inactive)
17,CCCC#Cc1ccc([C@H]2[C@@H](CO)N3C(=O)CN(C(=O)c4ccncc4)C[C@@H]23)cc1,-4.03% (inactive)
18,CO[C@@H]1CN(C)C(=O)c2ccc(NC(=O)c3ccccc3F)cc2OC[C@@H](C)N(CC2CCOCC2)C[C@H]1C,1.64% (inactive)
19,Cc1cccc(C)c1NC(=O)CNC(=O)c1ccc2c(c1)OCCO2,-2.49% (inactive)
20,CCOc1cc(N2CCOCC2)c(OCC)cc1NC(=O)c1ccc(C)s1,13.4% (inactive)
21,C/C(=N/NS(=O)(=O)c1ccccc1)c1ccc(NC(=O)C(F)(F)F)cc1,1.28% (inactive)
22,COc1ccc(C#Cc2ccc([C@H]3[C@H]4CN(C(=O)c5ccncc5)CC(=O)N4[C@H]3CO)cc2)cc1,-4.11% (inactive)
23,COc1ccccc1-c1cnc2c(c1)C(=O)N([C@H](C)CO)C[C@H](C)[C@@H](CN(C)CC1CCOCC1)O2,-1.31% (inactive)
24,COc1ccccc1N(CC(=O)Nc1ccccc1C(=O)N1CCCC1)S(C)(=O)=O,50.9% (active)

row,SMILES,inhibition
1,O=C(NCCc1cccc(F)c1)C1CCCN(c2nc3ccccc3s2)C1 (configuration not stated),39.3% (active)
2,C[C@H](CO)N1C[C@H](C)[C@H](CN(C)Cc2ccc(C(F)(F)F)cc2)Oc2ccc(N(C)C)cc2CC1=O,15.8% (inactive)
3,CCCC(C)NC(=O)C1CCN(C(=O)C2CC(=O)N(c3ccc(C)cc3)C2)CC1 (configuration not stated),-6.07% (inactive)
4,COc1ccc(NS(=O)(=O)c2cc3c(cc2C)N(C(C)=O)CCO3)cc1,52.8% (active)
5,CC(=O)Nc1cc(-c2ccc(N3CCN(C)CC3)cc2)cn2c(-c3cccc(C(=O)N(C)C)c3)cnc12,9.58% (inactive)
6,O=C1Nc2cc(C(=O)N3CCC(N4CCCCC4)CC3)ccc2S/C1=C\c1ccccc1,32.5% (active)
7,CN(C)C(=O)c1cccc(-c2ccc3c(c2)[C@H]2[C@H](CCN2S(=O)(=O)c2cn(C)cn2)[C@@H](CO)N3)c1,-3.61% (inactive)
8,N#C[C@@H]1[C@H](c2ccccc2-c2cccc(F)c2)[C@@H](CO)N1C(=O)CN1CCOCC1,-3.02% (inactive)
9,COc1cccc2sc3cc(NCC[C@@H]4CCCN4C)ccc3c(=O)c12,3.58% (inactive)
10,CN(C)C(=O)C[C@@H]1CC[C@@H](NC(=O)NC2CCCC2)[C@@H](CO)O1,-1.49% (inactive)
11,Cc1ccc(S(=O)(=O)N2CCN(C(=O)N3CCOCC3)CC2)c(C)c1,-6.49% (inactive)
12,COc1ccccc1S(=O)(=O)N(C)C[C@@H]1Oc2cc(C#CCC3CCCC3)ccc2S(=O)(=O)N([C@H](C)CO)C[C@H]1C,2.17% (inactive)
13,CO[C@@H]1CN(C)C(=O)c2ccc(NS(C)(=O)=O)cc2OC[C@H](C)NC[C@H]1C,-2.11% (inactive)
14,COc1ccc(OCC(=O)Nc2ccc(N3CCC(C)CC3)cc2)cc1,1.34% (inactive)
15,CC(C)NC(=O)N(C)C[C@H]1OCCCC[C@H](C)Oc2ccc(NS(=O)(=O)c3ccc(Cl)cc3)cc2C(=O)N([C@@H](C)CO)C[C@H]1C,-0.682% (inactive)
16,CN(Cc1c(F)cccc1Cl)C(=O)CNC(=O)c1ccc2c(c1)OCO2,34.1% (active)
17,CCCC#Cc1ccc([C@H]2[C@H]3CN(C(=O)c4cccnc4)CC(=O)N3[C@H]2CO)cc1,27.2% (active)
18,CO[C@@H]1CN(C)C(=O)c2ccc(NC(C)=O)cc2OC[C@@H](C)N(Cc2ccc(-c3ccccn3)cc2)C[C@H]1C,2.32% (inactive)
19,CC(C)C[C@@H](CO)N1CCN(Cc2ccc(O)cc2)CCC1=O,-1.96% (inactive)
20,C[C@@H]1CN([C@H](C)CO)C(=O)c2c(c3ccccc3n2C)-c2ccccc2CO[C@@H]1CN(C)Cc1ccc(F)cc1,0.52% (inactive)
21,CCOC(=O)c1ccc(NC(=O)C2CC(=O)N(c3ccc4c(c3)OCCO4)C2)cc1 (configuration not stated),-0.164% (inactive)
22,CC(C)(C)[S@](=O)N1Cc2cc(C(=O)N[C@@H]3CCN(Cc4ccccc4)C3)nc(-c3cccc(-c4ccncc4)c3)c2[C@@H]1CCO,4.53% (inactive)
23,N#Cc1cccc(-c2ccc(C3[C@@H]4CN(C(=O)C5CCC5)C[C@H]3N4)cc2)c1 (some centres not stated),-2.89% (inactive) and 1.48% (inactive)
24,Cn1cnc(S(=O)(=O)NC[C@@H]2CC[C@@H]3[C@@H](CN3Cc3nccs3)O2)c1,-5.79% (inactive)
